Outcome and Potency data for 13 compounds are collected here from PubChem BioAssay (Tox21).

The nature of test [1]: qHTS assay to test for compound auto fluorescence at 535 nm (green) in HEK293 cells (AID 720680).
The nature of test [2]: qHTS assay to test for compound auto fluorescence at 460 nm (blue) in HEK293 cell free culture (AID 720681). In short, it runs like this:
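Compounds were added to cell-free DMEM with 10% FBS and fluorescence read directly. The blue channel used 405 nm excitation and 460 nm emission, with triamterene as the reference fluorophore.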

The nature of test [3]: qHTS assay to test for compound auto fluorescence at 535 nm (green) in HEK293 cell free culture (AID 720682). In short, it runs like this: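 Each library compound, or DMSO control, is added by pintool to medium alone, comprising DMEM and 10% FBS. Emission at 535 nm following 485 nm excitation is quantified against fluorescein.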
Test [4] can be described thus: qHTS assay to test for compound auto fluorescence at 590 nm (red) in HEK293 cell free culture (AID 720683). Put shortly:
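Cell-free wells of DMEM with 10% FBS received compound, and intrinsic fluorescence was read at excitation/emission 540/590 nm. Values expressed as equivalence to Rose Bengal sodium.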

The nature of test [5]: qHTS assay to test for compound auto fluorescence at 590 nm (red) in HepG2 cell free culture (AID 720684). In short, it runs like this:
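Auto fluorescence equivalency versus Rose Bengal sodium, red channel Ex/Em 540/590 nm; compounds in cell-free MEM/10% FBS; DMSO vehicle control.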

Test [6] is described as follows: qHTS assay to test for compound auto fluorescence at 460 nm (blue) in HepG2 cell free culture (AID 720685). Put shortly:
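Cell-free plates of MEM plus 10% FBS received 23 nL compound or DMSO vehicle; blue-channel (405/460 nm) intensity scored against triamterene as reference fluorophore.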

The nature of test [7]: qHTS assay to test for compound auto fluorescence at 535 nm (green) in HepG2 cell free culture (AID 720686).
A short description of test [8]: qHTS assay to test for compound auto fluorescence at 460 nm (blue) in HepG2 cells (AID 720687). Put shortly:
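HepG2 cells in MEM with 10% FBS, attached overnight at 37 C, were exposed to compound or DMSO for 1 hr at 37 C, 5% CO2. Blue fluorescence was read at 405/460 nm, with triamterene as reference fluorophore.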

The nature of test [9]: qHTS assay to identify small molecule antagonists of the glucocorticoid receptor (GR) signaling pathway - cell viability counter screen (AID 720693). Also: nearly all actives have a fitted effect of over 55% in size.
The nature of test [10]: qHTS assay for identifying genotoxic compounds that show differential cytotoxicity against isogenic chicken DT40 cell lines with known DNA damage response pathways - wild type cell line (AID 743012). Also: nearly all actives have a fitted effect of over 60% in size. Also: potency is read from the fitted curve at half-maximal effect. In short, it runs like this:
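300 wt DT40 cells/well; cpd (DMSO) pintool-transferred after ~0.5 h at 37 C/5% CO2; 40 h incubation; CellTiter-Glo added, 30 min RT; luminescence read.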

Test [11] is described as follows: qHTS assay for identifying genotoxic compounds that show differential cytotoxicity against isogenic chicken DT40 cell lines with known DNA damage response pathways - Rev3 mutant cell line (AID 743014). Also: nearly all actives have a fitted effect of over 55% in size. Also: potency is read from the fitted curve at half-maximal effect.
Test [12] is described as follows: qHTS assay for identifying genotoxic compounds that show differential cytotoxicity against isogenic chicken DT40 cell lines with known DNA damage response pathways - Rad54/Ku70 mutant cell line (AID 743015). Also: nearly all actives have a fitted effect of over 60% in size. Also: potency is read from the fitted curve at half-maximal effect.
The nature of test [13]: qHTS assay to identify small molecule antagonists of the androgen receptor (AR) signaling pathway using the MDA cell line - cell viability counter screen (AID 743041; also: nearly all actives have a fitted effect of over 45% in size). Put shortly:
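Compound exposure lasted 16 h at 37C in MDA-kb2 AR-luc cells stimulated with R1881. Protease-based CellTiter-Fluor reagent was applied for the final 30 min and fluorescence measured.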

Test [14] in a line: qHTS assay to identify small molecule antagonists of the androgen receptor (AR) signaling pathway - cell viability counter screen (AID 743033; also: nearly all actives have a fitted effect of over 45% in size).
Test [15] has as its target Androgen receptor (Homo sapiens) (UniProt P10275). Put plainly: qHTS assay to identify small molecule antagonists of the androgen receptor (AR) signaling pathway (AID 743035; active = well fitted inhibition curve with a large enough effect in the signal ratio in the repeat runs, not every such curve was filed as active; the % refers to the signal ratio). Put shortly: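 In this cell-based reporter screen, compounds were tested in concentration series against R1881-activated HEK293 cells expressing beta-lactamase under UAS control; after 16 h at 37C, FRET substrate was added and fluorescence read 2 h later.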

Test [16] has the same target. Nature of the test: qHTS assay to identify small molecule agonists of the androgen receptor (AR) signaling pathway using the MDA cell line (AID 743040; also: nearly all actives have a fitted effect of over 20% in size). Put shortly:
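Testing was done with the MDA-kb2 AR-luc line, a human breast carcinoma stably transfected with MMTV-luciferase containing AR and GR response elements. Cells were exposed 16 h at 37C before ONE-Glo luminescence detection.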

The target is the same in test [17]. Put plainly: qHTS assay to identify small molecule antagonists of the androgen receptor (AR) signaling pathway using the MDA cell line (AID 743042; also: nearly all actives have a fitted effect of over 55% in size). In short, it runs like this: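 MDA-kb2 breast carcinoma cells carrying MMTV-luciferase (AR/GR responsive) were co-treated with compounds and the agonist R1881 for 16 h at 37C. Inhibition read as ONE-Glo luminescence; CellTiter-Fluor fluorescence measured in parallel for cytotoxicity.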

Test [18] shares this target. Put plainly: qHTS assay to identify small molecule agonists of the androgen receptor (AR) signaling pathway (AID 743036; active = well fitted activation curve with a large enough effect in the signal ratio in the repeat runs, with a control signal flat, not every such curve was filed as active; the % refers to the signal ratio). Put shortly:
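Following a 4 h settling period, AR-UAS-bla HEK293 cells were dosed with compounds for 16 h at 37C. A 2 h room-temperature incubation with LiveBLAzer B/G FRET substrate preceded the fluorescence measurement.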

Where “and” joins values, the source holds several entries; their conditions need not be identical. Identical values can stand only once. Values without a mark were called inactive. Inconclusive results are not listed. Calls of active or inactive are those of the source. Unless noted, calls follow the shape of the dose curve; as a rule, active = well fitted curve in the direction sought with a large enough effect in the repeat runs; inconclusive = weak or mixed curves; inactive = no such curve, though single readings can be large; an effect the other way counts as inactive or inconclusive.

Sequence of Androgen receptor (Homo sapiens) (P10275 whole entry, looked up): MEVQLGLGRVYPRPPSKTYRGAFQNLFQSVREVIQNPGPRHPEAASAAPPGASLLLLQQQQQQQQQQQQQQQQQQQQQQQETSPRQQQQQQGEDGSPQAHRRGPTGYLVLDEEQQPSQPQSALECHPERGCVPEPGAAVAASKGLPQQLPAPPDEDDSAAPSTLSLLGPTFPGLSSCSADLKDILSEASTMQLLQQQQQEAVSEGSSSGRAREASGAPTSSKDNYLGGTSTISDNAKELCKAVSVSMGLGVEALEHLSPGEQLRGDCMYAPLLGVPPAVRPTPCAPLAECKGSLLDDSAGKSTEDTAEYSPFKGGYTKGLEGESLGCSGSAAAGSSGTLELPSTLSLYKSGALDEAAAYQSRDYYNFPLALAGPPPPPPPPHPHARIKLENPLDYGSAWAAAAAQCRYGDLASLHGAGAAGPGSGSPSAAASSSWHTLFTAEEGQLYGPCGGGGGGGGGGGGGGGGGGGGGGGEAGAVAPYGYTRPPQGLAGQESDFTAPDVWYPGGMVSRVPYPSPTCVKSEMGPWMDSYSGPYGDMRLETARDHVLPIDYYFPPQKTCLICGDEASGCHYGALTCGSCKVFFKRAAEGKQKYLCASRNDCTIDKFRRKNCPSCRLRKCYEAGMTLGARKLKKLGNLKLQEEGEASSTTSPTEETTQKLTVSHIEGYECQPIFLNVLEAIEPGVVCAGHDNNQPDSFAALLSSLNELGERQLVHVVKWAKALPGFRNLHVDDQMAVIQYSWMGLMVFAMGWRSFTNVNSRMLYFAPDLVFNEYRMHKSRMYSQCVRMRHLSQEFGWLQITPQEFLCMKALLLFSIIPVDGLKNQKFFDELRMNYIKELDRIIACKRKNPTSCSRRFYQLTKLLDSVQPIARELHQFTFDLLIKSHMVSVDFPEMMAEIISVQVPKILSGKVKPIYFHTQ

Regarding `O=C(O)c1cccc(Cl)c1`, the call in test [1], in test [2], in test [3], in [4], in test [5] and in test [6] was inactive. The call in [7] and in test [8] was inactive. In addition, the Potency entry in [9], in [10], in test [11], in [12] and in [13] was “inactive” in each case.

For the compound `ClC(Cl)(Cl)C(Cl)(Cl)Cl`, the outcome in test [1], in [2], in test [3], in test [4], in test [5] and in test [6] was inactive. Besides, the compound was classed as inactive in [7] and in [8]. For the same compound, the Potency entry in test [9], in test [10], in test [11], in [12] and in [13] was “inactive” each time.

Turning to `CCCCOC(=O)c1ccccc1C(=O)O`, the call in [1], in test [2], in test [3], in [4], in [5] and in test [6] was inactive. In addition, the compound was called inactive in [7], in test [8] and in test [17]. In addition, the Potency entry in test [9], in test [10], in test [11], in test [12], in [14] and in test [15] was “inactive” each time. The Potency result in test [16] and in test [13] was “inactive” each time.

As for `CCOP(=O)(OCC)OP(=O)(OCC)OCC`, the compound was called inactive in test [1], in test [2], in test [3], in test [4], in [5] and in [6]. Moreover, the call in test [7], in [8], in test [18] and in test [17] was inactive. The Potency result in test [9], in [10], in test [12], in [14], in [15] and in [16] was “inactive” each time. In [13], the Potency entry was “inactive”.

`COCC(=O)N(c1c(C)cccc1C)N1CCOC1=O`: the compound was classed as inactive in test [1], in test [2], in test [3], in test [4], in [5] and in [6]. Also, the result in test [7] and in test [8] was inactive. Moreover, the Potency result in test [9], in [10], in [11], in [12], in [14] and in test [13] was “inactive” throughout.

In the case of `C=C(C)[C@@H]1CC=C(C=O)CC1`, the compound was classed as inactive in test [1], in test [2], in test [3], in [4], in test [5] and in test [6]. The result in test [7] and in [8] was inactive. The Potency result in test [9], in test [14] and in [13] was “inactive” in each case. The Potency is 54.5 µM (active) in test [10], 61.1 µM (active) in test [11] and 54.5 µM (active) in test [12].

Turning to `CCOC(=O)CP(=O)(OCC)OCC`, the call in test [1], in test [2], in test [3], in test [4], in [5] and in test [6] was inactive. Further, the result in test [7] and in test [8] was inactive. The Potency entry in [9], in [10], in test [11], in test [12], in [14] and in test [13] was “inactive” each time.

With `CCN(CC)C(C)C(=O)c1ccccc1` (stereo not drawn), the outcome in test [1], in test [2], in test [3], in test [4], in test [5] and in test [6] was inactive. The outcome in test [7], in [8], in test [18] and in test [17] was inactive. The Potency result in [9], in [10], in test [11], in [12], in test [14] and in test [15] was “inactive” throughout. Further, the Potency result in [16] and in [13] was “inactive” throughout.

Take `COc1cc2c(cc1OC)[C@@]13CCN4CC5=CCO[C@H]6CC(=O)N2[C@H]1[C@H]6[C@H]5C[C@H]43`: the compound was called inactive in test [1], in [2], in [3], in test [4], in test [5] and in test [6]. Moreover, the compound was classed as inactive in test [7] and in test [8]. Further, the Potency entry in [9], in test [14] and in test [13] was “inactive” each time. Besides, the Potency in test [10] was 24.3 µM (active); in [11], 24.3 µM (active); in [12] it was 26.6 µM (active) and 13.7 µM (active).

As for `CN(C)CCc1ccc(O)cc1`, the compound was called inactive in test [1], in test [2], in test [3], in [4], in test [5] and in test [6]. The call in test [7] and in [8] was inactive. The Potency result in test [9], in test [10], in test [11], in [12] and in [13] was “inactive” throughout.

Turning to `O=[N+]([O-])c1cc(Cl)c(Cl)c(Cl)c1`, the result in test [1], in [2], in test [3], in test [4], in test [5] and in [6] was inactive. For the same compound, the compound was called inactive in test [7] and in [8]. Further, the Potency entry in test [9], in test [10], in [11], in test [12] and in [13] was “inactive” throughout.

As to `NC(=S)C(N)=S`, the result in test [1], in test [2], in test [3], in [4], in test [5] and in [6] was inactive. The call in test [7] and in test [8] was inactive. Moreover, the Potency result in test [9], in test [10], in [11], in test [12], in [14] and in test [13] was “inactive” each time.

Turning to `NC(=O)O`, the call in [1], in [2], in test [3], in test [4], in [5] and in test [6] was inactive. The compound was classed as inactive in test [7] and in test [8]. The Potency entry in test [9], in test [10], in test [11], in [12], in [14] and in test [13] was “inactive” each time.
